The text below walks through data of PubChem BioAssay AID1259423 (Fisher Drug Discovery Resource Center, 2018).

This assay has as its system Aedes aegypti neuropeptide Y-like receptor 7 (NPYLR7). Nature of the assay: agonists of mosquito NPYLR7 receptor, primary screen, cell-based, Aedes aegypti, calcium fluorescence, mosquito biting behavior (AID 1259423).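 Further: 0% = vehicle and 100% = reference agonist at the receptor.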 As to conditions: HEK293T NPYLR7/Galpha15, GCaMP6s calcium fluorescence, at 10 µM, stronger effect = higher value.
The mark [1] stands for this setting: measured here: Max-Min RFU normalised activation.

Where “and” joins values, the source holds several entries; their conditions need not be identical. Identical values can stand only once. The whole screen tested about 270,000 compounds, of which about 410 (0.15%) were called active. No stated cut-off is given here; in the data, active means activation above about 40%; inactive means the rest, inconclusive results apart. The entries come from a sample that favours actives as a whole. Where a structure was tested more than once in an assay, its records may differ in their call.

Turning to `CCN(CC)c1ccc2cc(-c3nnc(Nc4ccccc4F)s3)c(=O)oc2c1`, the activation is -10.4% (inactive). Moreover, under setting [1], the activation was -12.8%.

Turning to `C=C(C)Cn1c(C2CC(=O)N(c3ccccc3CC)C2)nc2ccccc21` (configuration not stated), the activation was -1.84% (inactive). In addition, the activation under setting [1] was 23.5%.

Regarding `O=C1NC(c2ccc(Cl)cc2)C(C(=O)c2ccccc2)C(O)(C(F)(F)F)N1` (configuration not stated), the activation was -3.23% (inactive). Besides, the activation under setting [1] was -4.42%.

Consider `O=c1oc2c(Cl)cc(Cl)cc2cc1-c1nnc(Nc2ccccc2F)s1`, for which the activation is 3.96% (inactive). Besides, under setting [1], the activation stood at 1.58%.

`CCOC(=O)c1ccc2c(c1)nc(SCc1cccc(C(=O)OC)c1)n2Cc1cccc(F)c1`: the activation was -6.01% (inactive). Also, under setting [1], the activation was determined as -4.5%.

For `Clc1cccc2ccc(CN3CCn4cncc4C3)nc12`, the activation was 133% (active). In addition, under setting [1], the activation came out at 113%.

On to `CN(c1ccccc1)c1nnc(C(O)c2cc(F)c(F)c(F)c2)s1` (configuration not stated), for which the activation was 0.561% (inactive). The activation under setting [1] came out at -0.28%.

With `O=C(NC1C=CS(=O)(=O)C1)c1cccc2ccnn12` (configuration not stated), the activation was 22.3% (inactive). Moreover, the activation under setting [1] was 9.91%.

Turning to `Cc1ccccc1-c1noc(CN2CCN(C(=O)c3cc(C4CC4)[nH]n3)CC2)n1`, the activation was 0.903% (inactive). The activation under setting [1] is 0.506%.

As to `CCn1c(N2CCN(Cc3cccc4ccccc34)CC2)nc2c1c(=O)[nH]c(=O)n2C`, the activation was 1.95% (inactive). Further, under setting [1], the activation was 4.2%.

`CCc1cc(=O)[nH]c(-n2nc(C)cc2NC(=O)C2c3ccccc3Oc3ccccc32)n1`: the activation is 10.2% (inactive). Moreover, the activation under setting [1] was determined as 5.92%.

For `Fc1ccc(-c2cnc(NCCc3ccccn3)cn2)cc1Cl`, the activation is -2.76% (inactive). The activation under setting [1] amounted to -5.38%.

`Cc1ccc(CCC(=O)N2CCOC3(CNCCOC3)C2)cc1C` (configuration not stated): the activation is 5.94% (inactive). Further, the activation under setting [1] came out at 6.1%.

In the case of `Oc1ccc(-c2onc3ccc(Cl)cc23)cc1`, the activation was 112% (active). Moreover, the activation under setting [1] turned out to be 227%.

`Cc1ccc(CN(Cc2ccc(F)cc2)C(=O)CNCCN2CCOCC2)s1`: the activation was 56.1% (active). Further, the activation under setting [1] came out at 58%.

Regarding `COc1ccc(C(=O)C=Cc2ccc(F)c(F)c2)cc1F`, the activation is 2.38% (inactive). For the same compound, the activation under setting [1] was determined as -4.33%.

As to `Nc1c(Oc2ccccc2)cc(Nc2ccccc2)c2c1C(=O)c1ccccc1C2=O`, the activation was -6.94% (inactive). Further, under setting [1], the activation was -5.96%.

Consider `COCc1c(Br)c(C)nc(OCC(=O)N/N=C\c2cc(Br)c(OCc3ccc(Cl)cc3)c(OC)c2)c1C#N`, for which the activation was 25.2% (inactive). Further, the activation under setting [1] is 27.7%.

Turning to `N#Cc1cc(Cl)c(Cl)cc1C#N`, the activation is 9.21% (inactive). The activation under setting [1] is 8.51%.

In the case of `N#C/C(=C/c1cn(-c2ccccc2)nc1-c1ccco1)c1nc2ccccc2c(=O)[nH]1`, the activation is 11.8% (inactive). For the same compound, the activation under setting [1] worked out at 10.5%.

Consider `C/C(=N/Nc1nc2c(s1)CCCC2)c1ccc(Cl)cc1`, for which the activation was 0.513% (inactive). Also, the activation under setting [1] turned out to be 5.88%.

Turning to `O=c1[nH]c(Cn2nnc3ccccc3c2=O)nc2ccccc12`, the activation is -3.31% (inactive). Besides, under setting [1], the activation is -3.64%.

For the compound `COc1ccc2cc(C3CN(C(=O)c4ccc[nH]4)CCO3)ccc2c1` (configuration not stated), the activation is -5.79% (inactive). Besides, the activation under setting [1] amounted to -7.4%.

On to `COC(=O)Cn1cc(C=C(C#N)C(=O)NCCc2c[nH]c3ccccc23)c2ccccc21`, for which the activation was 1.04% (inactive). Also, the activation under setting [1] was determined as 1.01%.

Regarding `Cc1ccc(Cl)cc1NC(=O)CN1C(=O)c2ccc([N+](=O)[O-])cc2C1=O`, the activation was -3.83% (inactive). Also, under setting [1], the activation was -10.3%.

For the compound `O=c1oc2c(CN3CC4CC(C3)c3cccc(=O)n3C4)c(O)ccc2cc1-c1nc2ccccc2s1` (configuration not stated), the activation is 303% (active). Further, the activation under setting [1] came out at 372%.

For the compound `CC(=O)Oc1ccc(Cn2c(C)c(C(=O)NCc3ccc(C#N)cc3)sc2=O)cc1`, the activation was 53.2% (active). Moreover, the activation under setting [1] amounted to 43.3%.

For the compound `CC(Oc1ccccc1)C(=O)N[C@@H]1C(=O)N2[C@@H]1SC(C)(C)[C@@H]2C(=O)O` (some centres not stated), the activation is -1.06% (inactive) and 61.5% (active). Moreover, the activation under setting [1] was -1.47% and 49.3%.

In the case of `CCC(C)(NC(=O)C1Cc2ccccc2O1)c1nccs1` (configuration not stated), the activation was -1.24% (inactive). Moreover, under setting [1], the activation is -2.94%.

As for `CC(=O)Oc1ccc(Cn2c(C)c(C(=O)NCc3ccc(C(C)C)cc3)sc2=O)cc1`, the activation is -6.93% (inactive). Further, under setting [1], the activation was -8.16%.

Regarding `Cc1cc(S(=O)(=O)C(CNC(=O)CC(C)(C)C)c2cccs2)ccc1F` (configuration not stated), the activation is 5.15% (inactive). Moreover, the activation under setting [1] worked out at 2.88%.

Turning to `COc1ccc(C(=O)NNc2nc3c(C)c(C)ccc3s2)cc1`, the activation was 3.57% (inactive). The activation under setting [1] came out at -0.501%.

For `COc1ccc(C(CC(=O)N(C)Cc2cnccn2)c2ccccc2)cc1` (configuration not stated), the activation is 16% (inactive). For the same compound, the activation under setting [1] was 4.14%.

With `O=S(=O)(Nc1ccccc1OC(F)F)c1ccccc1F`, the activation was -1.67% (inactive). In addition, the activation under setting [1] is -2.18%.

For the compound `O=C(Nc1cc(F)c(N2CCCC2)c(F)c1)C1Cc2ccccc2O1` (configuration not stated), the activation is 2.58% (inactive). The activation under setting [1] amounted to 0.532%.

Regarding `CCn1c(C2CCN(CCC3=C(C)CCCC3(C)C)CC2)nn(C)c1=O`, the activation was 14.4% (inactive). Moreover, under setting [1], the activation is 4.06%.

Take `COc1ccc(NCc2cccc(F)c2)cc1N1CCOC1=O`: the activation is 11.9% (inactive) and 1.76% (inactive). Besides, under setting [1], the activation was 10.7% and -0.214%.

In the case of `COc1ccc(NC(=O)C(C)SCc2cccc(C(F)(F)F)c2)cc1` (configuration not stated), the activation is -0.635% (inactive). Under setting [1], the activation amounted to -2.01%.

For `CN(Cc1ncc[nH]1)C1CCN(c2ccc3c(c2)OCO3)CC1`, the activation was -10.3% (inactive). Further, under setting [1], the activation is -10.5%.

For `Cc1c(C(=O)NCc2ccc(C#N)cc2)sc(=O)n1Cc1ccc(C(=O)N(C)C)cc1`, the activation was 2.34% (inactive). The activation under setting [1] is -0.426%.

For `Cc1ccc(Sc2ncccc2C(=O)N2CCN(c3nccc(-c4cccc(C(F)(F)F)c4)n3)CC2)cc1`, the activation is 14% (inactive). In addition, the activation under setting [1] was 18.9%.
